# ADAM17 inh: inhibits human ADAM17 | P78536 | recombinant ADAM17, EDANS/DABCYL FRET peptide cleavage | inhibition, % at 6.95 µM | actives 0.83% (n = 370,000) | AID 720648;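 active means inhibition above the mean of compounds lying between control limits plus 3 SD, set per campaign, cut at about 8.5% in these data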;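 further: 0% = DMSO-only wells as the low control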
# CendR NRP1 mod: modulators of CendR peptide binding to human neuropilin-1 | actives 0.85% (n = 360,000) | AID 602438 | FAM-RPARPAR peptide binding to NRP-1, fluorescence polarization | inhibition, % at 25 µM;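 active means inhibition or corrected inhibition above about 18%, plus a signal ratio from 0.5 to 1.5, limit read from the data, passing the limit was not always enough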
# ADAM10 inh: inhibitors of human ADAM10 | O14672 | recombinant ADAM10, EDANS/DABCYL FRET peptide cleavage, 3 h | inhibition, % at 7 µM | actives 0.62% (n = 370,000) | AID 720582;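 active means inhibition above a per-campaign cutoff equal to the mean of compounds falling between control-based bounds plus 3 SD, cut at about 20% in these data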;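 further: 0% = DMSO wells while the 100% control is not disclosed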
# KLK7 zymogen act: activators of human kallikrein-7 zymogen; P49862; purified proKLK7, EDANS-DABCYL substrate fluorescence; 100% is mature enzyme control, 0% vehicle; activation, % at 7 µM; actives 0.9% (n = 370,000); AID 652039;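 active means activation above the mean of all tested compounds plus 3 SD, computed per campaign excluding outliers beyond control limits, cut at about 13% in these data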
# sPLA2-III inh: Inhibits HGIII-sPLA2 liposome hydrolysis, primary screen; AID 743126; actives 0.56% (n = 370,000); QFRET BODIPY PC-A2 liposome hydrolysis, fluorescence; Q9NZ20; inhibition, % at 12.2 µM;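 active means inhibition above mean plus 3 SD of compounds lying within the high and low control bounds, cut at about 19% in these data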;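 further: 0% = median of test compound wells and 100% = no enzyme DMSO wells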
# Target sequence (Q9NZ20 whole entry, looked up): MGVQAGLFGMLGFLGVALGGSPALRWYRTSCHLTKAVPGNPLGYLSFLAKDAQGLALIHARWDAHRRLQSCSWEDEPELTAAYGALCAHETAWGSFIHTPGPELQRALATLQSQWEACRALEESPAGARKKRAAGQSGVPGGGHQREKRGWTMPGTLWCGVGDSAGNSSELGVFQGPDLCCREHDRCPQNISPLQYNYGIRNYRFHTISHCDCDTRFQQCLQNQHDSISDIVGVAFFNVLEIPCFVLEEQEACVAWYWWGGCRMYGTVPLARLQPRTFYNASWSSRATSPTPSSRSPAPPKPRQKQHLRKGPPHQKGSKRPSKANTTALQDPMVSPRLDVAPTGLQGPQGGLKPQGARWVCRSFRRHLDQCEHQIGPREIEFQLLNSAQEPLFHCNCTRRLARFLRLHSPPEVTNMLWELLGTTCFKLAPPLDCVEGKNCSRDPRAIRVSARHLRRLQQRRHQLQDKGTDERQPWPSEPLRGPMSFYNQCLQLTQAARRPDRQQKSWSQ
# ADAM10 ctr: inhibits human ADAM10 in ADAM17 exosite counter-screen; shares compounds with ADAM17 inh; inhibition, % at 6.95 µM; recombinant ADAM10, EDANS/DABCYL FRET peptide cleavage, 3 h; actives 47% (n = 2,900);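 active means mean inhibition over the triplicate runs exceeds the activity threshold set in the earlier primary screen, cut at about 20% in these data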;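 further: 0% = DMSO wells and 100% = marimastat wells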
# ADAM17 confirm: confirmation of inhibitors of human ADAM17; inhibition, % at 6.95 µM; shares compounds with ADAM17 inh; AID 743257; actives 65% (n = 2,900); recombinant ADAM17, EDANS/DABCYL QFRET peptide cleavage;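 active means mean inhibition across replicates above the hit cutoff set in the primary screen, cut at about 8.5% in these data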;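 further: 0% = DMSO wells and 100% = marimastat wells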
# * hit, by the source's call; . = no result given; ! = not confirmed by another sample. Rows were chosen to be rich in hits. Some 3.4% of all compounds tested hit in one or more screens of this group.
SMILES,ADAM17 inh,CendR NRP1 mod,ADAM10 inh,KLK7 zymogen act,sPLA2-III inh,ADAM10 ctr,ADAM17 confirm
O=Cc1ccc(Oc2cc(-c3ccccc3)nc(-c3ccccc3)n2)cc1,-4,9,-5,-1,8,.,.
CC12CCC(C(=O)Nc3ccc(SC(F)F)cc3)(CC1=O)C2(C)C (centres undefined),15*,-11,10,-1,-7,0,4
CCCC#Cc1ccc2c(c1)O[C@H](CN(C)S(=O)(=O)c1cccc(OC)c1)[C@H](C)CN([C@H](C)CO)S2(=O)=O,9.6*,-7,12,1,-27,25*,13*
COC(=O)[C@]12C[C@H](CC(=O)NCCCCc3ccccc3)C(=O)N(Cc3cccc4ccccc34)C1=C[C@H](C(C)C)O[C@@H]2C1CC1,9.6*,.,6,-1,-11,12,12*
O=C(CSc1nc2ccccc2o1)NN=C/C=C\c1ccccc1[N+](=O)[O-],4,.,4,0,-7,.,.
COC(=O)c1c(C)n(-c2ccc(OC)cc2)c2ccc(O)cc12,12*,20,19,-1,-5,14,11*
CC1CCc2c(C(=O)Oc3cccc(-n4cnnn4)c3)csc2C1 (centres undefined),8.8*,14,19,0,-14,15,11*
COc1ccc(Cl)cc1NC(=O)c1nnn(CC(=O)Nc2ccc(C)c(C)c2)c1N,11*,6,8,0,-6,-6,2
COc1cccc(-c2nnc(SCC(=O)OC(C)C)n2-c2ccc(Cl)cc2)c1,2,.,4,0,-6,.,.
CCC(C)Nc1nc(N)c([N+](=O)[O-])c(Nc2ccccc2OC)n1 (centres undefined),6,6,12,0,-6,.,.
CCCCSc1nc(C)cc(SCC(=O)N/N=C/c2cccc(OC)c2O)n1,14*,14,11,-2,-4,2,8
C[C@H](NC(=O)c1nc[nH]c1C(=O)NC1CCN(C(=O)OC(C)(C)C)CC1)C(=O)OC(C)(C)C,-1,0,-1,0,-2,.,.
CC1CCN(C(=O)C2CCCN(C(=O)c3ccc4c(c3)NC(=O)CS4)C2)CC1 (centres undefined),-1,.,-1,1,-1,.,.
COc1cc(NC(=O)c2cc(C)on2)cc(C(=O)Nc2cccc(C(F)(F)F)c2)c1,12*!,2,16,0,-35,34*,16*
Nc1ccccc1Sc1ccc(C(=O)c2ccccc2C(=O)O)cc1[N+](=O)[O-],9.0*,-4,16,0,-22,6,3
COc1cc2c(cc1NC(=O)CSc1nnc(-c3ccccn3)n1-c1ccccc1)oc1ccccc12,1,.,3,0,-2,.,.
COc1ccc(N(CC(O)Cn2c(C)nc3ccccc32)S(=O)(=O)c2ccc(C)cc2)cc1 (centres undefined),2,15,0,0,2,.,.
O=C(CSc1nnc(-c2cccs2)o1)c1ccc2c(c1)OCO2,-4,.,-7,1,-13,.,.
O=C(Oc1ccc(Br)cc1C(=O)/C=C/c1ccccc1F)c1ccco1,11*,10,20,1,-21,11,5
O=C(Cn1nc(-c2ccccc2)ccc1=O)NCCc1cccc(F)c1,-2,.,-9,1,-4,.,.
NC(=O)C1CCN(C(=O)C2(NC(=O)Nc3cccc(F)c3)CCCCC2)CC1,1,-3,-7,-1,13,.,.
CCOc1cccc(OCCOc2ccc(C(=O)c3ccccc3)cc2)c1,10*,-9,10,0,-4,20,14*
Cc1cc(/C=C2\NC(=S)N(C)C2=O)ccc1N1CCCC1,8.9*,134,9,0,7,10,8
COC(=O)[C@H](C(C)C)N(CCc1cn(Cc2ccc(C)cc2)nn1)S(=O)(=O)c1ccccc1Br,11*,.,18,1,-32,24*,17*

# Screening results (PubChem)
